Assay outcomes from PubChem BioAssay.
This is a sample that favours compounds with a hit; in the whole collection about 1.5% have one here.
TCR act: activators of T cell receptors | primary human leukocytes, anti-CD3, IL-2 HTRF, 48 h | Potency, µM (titrated, usually from 9.22 µM), for inactives: at the highest dose activation of IL-2 secretion, hits mostly activators | 330,000 tested, under 10 active; note: % of control where 0% means no effect
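Primary human leukocytes were stimulated with a-CD3 beads plus compounds for 48 hr without co-stimulation; secreted IL-2 was quantified by HTRF using a-IL-2-K (europium cryptate) and a-IL-2-d2, excited at 320nm with acceptor emission read at 665nm.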
PINK1 expr mod: PINK1 expression modulation; hit rate 0.2% among 410,000; PINK1 immunofluorescence, high-content cytometry, 24 h; Potency, µM (titrated, usually from 76.6 µM), for the others: at the top dose activation (PINK1 increase), hits mostly activators; AID 624263; active = well fitted activation curve with a large enough effect; inconclusive = small, poorly fitted or top-dose-only effect; cell line not stated here; note: potency is the fitted concentration of half-maximal effect; % of control where 0% means no effect; nearly all actives have a fitted effect of over 65% in size
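Stable cell line, 250 cells/well, 12 h attachment; compounds pinned at 5 concentrations, 24 h; CCCP control. Fixed with nuclear dye, primary antibodies 12 h at 10 degrees C, secondary plus cell stain; laser-scanning cytometer read.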
BRCA1 expr act: activators of BRCA1 expression. MCF7-BRCA1-FFLuc reporter, luminescence, 48 h; response scale: scaled: vehicle 0%, 10 µM genistein 100%. Potency, µM (titrated, usually from 46.1 µM), for the others: at the top dose activation, most hits filed as activators. hit rate 1.1% among 380,000; note: potency is the fitted concentration of half-maximal effect; nearly all actives have a fitted effect of over 80% in size
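48 h compound treatment of MCF7-BRCA1-FFLuc cells (phenol-red free MEM, 37 °C), then 15 min with luciferase substrate and luminescence imaging.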
Akt phos inh: Akt phosphorylation inhibition; hit rate 0.32% among 360,000; Neuro2A IGF-stimulated pAkt S473 HTRF, 20 min; hits give low values; activity change, % for hits at 50 µM; in the data active = activity change below about -80%; inconclusive = mostly about -51% to -80%; note: % is set by controls: 0 for no effect and ±100 for the full control effect
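Neuro2A cells in DMEM with 0.5% FBS, overnight at 37 deg C, given compound at single 50 µM final, then IGF (6 nM final) for 20 min at 37 deg C. Lysed; phospho-Akt Ser473 by HTRF after 24 h, 665/615 ratio.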
Numbers without * were called inactive; i = inactive; u = inconclusive; x = no result shown; [ ] = dose if it differs, or a comment. Unless noted, calls come from the whole dose curve; as a rule, active = well fitted curve in the direction sought with a large enough effect; inconclusive = small, poorly fitted or top-dose-only effect, or another doubt; inactive = no such curve, though single readings can be large; an effect the other way counts as inactive or inconclusive.

SMILES | TCR act | PINK1 expr mod | BRCA1 expr act | Akt phos inh
O=C1c2ccccc2NC(c2ccc(-c3cccs3)o2)N1O (centres undefined) | -2.7% | 1.3% | u | x
CCn1c(SCC(=O)N2CCN(c3ccccc3)CC2)nnc1-c1cc2cc(Cl)ccc2o1 | x | 11.2µM* | -53.2% | i
Cc1c(C(=O)NCC(C)C)sc2ncnc(NCC3CCCO3)c12 (centres undefined) | x | -0.5% | x | x
COc1cccc(NC(=O)CC(=O)c2ccc([N+](=O)[O-])cc2)c1 | -0.5% | u | 11.2µM* | i
O=C(CC(SCCO)c1ccc2c(c1)OCO2)c1cccs1 (centres undefined) | -1.0% | -2.6%[38.3 µM] | 10µM* | i
C(=N\n1cnnc1)/c1ccc(OCc2ccccc2)cc1 | x | 11.4%[38.3 µM] | 12.6µM* | i
COc1ccccc1CN1CCCC2(CCN(C(=O)c3c(C)noc3C)CC2)C1 | x | 0.0% | x | x
COc1cc(Cl)c(CN2CCOc3ccc(CN4CCCCC4CO)cc3C2)cc1OC (centres undefined) | x | -0.7% | x | x
CC(=O)c1ccc(NC(=O)c2cccc(NC(=O)c3ccccc3)c2)cc1 | x | 3.3% | 45.8% | i
COc1cc2nc(CCNCc3ccccc3)nc(NC3CCN(C)CC3)c2cc1OC | x | -0.5% | -61.1% | x
COC(=O)[C@@H]1CCCN1C(=O)CCc1nnc(CCC2CCCCC2)o1 | -0.2% | -0.8% | 11.2µM* | i
O=C(COc1ccccc1Cl)Nc1ccc(Cl)cn1 | x | 1.8% | 10µM* | i
COc1ccc2oc(=O)c(C(=O)Nc3cccc(C)c3)cc2c1 | 10.5% | 16.8% | 3.16µM* | i
Cc1[nH]n(-c2cccc(Cl)c2)c(=O)c1C=NCc1ccco1 | -6.3% | -0.1% | 11.2µM* | i
CCC(=O)CCC(=O)c1ccc2ccccc2c1 | -0.4%[46.1 µM] | u | 7.08µM* | i
COc1cc2nc(N(C)C)nc(NC3CCN(C)CC3)c2cc1OC | x | -0.7% | -54.7% | x
Clc1cccc(-c2nc3ccc(Cl)cn3c2Cc2ccccc2)c1 | x | 8.8% | 2.2% | i
Cc1cc(NC(=O)c2cc(C3CC3)on2)no1 | -0.1% | -0.3% | 6.31µM* | i
COc1ccc2nc(N3CCC(C)CC3)c(C#N)cc2c1 | 1.0% | 5.1% | 11.2µM* | -102.8%*
O=C1CCCC2=C1C(Cc1ccccc1)C1=C(CCCC1=O)O2 | -1.8% | 3.0% | -3.9% | -118.4%*
Nc1nc(CSC(=S)N2CCCCC2)nc(Nc2ccccc2)n1 | -7.2% | 4.0% | 14.1µM* | i
O=C(N/N=C\c1ccc(F)cc1)c1ccc(F)cc1 | -2.9% | -0.7% | 11.2µM* | i
O=C(NCCSCc1ccco1)Nc1cccc(Cl)c1 | -16.4% | x | u | i
CCOC(=O)c1cnc(-c2ccccc2)nc1N(C)C | 5.6% | 2.1%[38.3 µM] | -48.9% | x
O=C(c1ccc(C(F)(F)F)cc1)N(Cc1cc2ccc(F)cc2nc1N1CCOCC1)C1CC1 | x | -0.3% | x | x
SMILES | TCR act | PINK1 expr mod | BRCA1 expr act | Akt phos inh
c1ccc(CCNc2ncnc3ccccc23)cc1 | -4.3% | 0.7% | 2µM* | i
O=C(CSc1cn(Cc2ccccc2)c2ccccc12)Nc1nccs1 | -3.2% | 3.5% | 11.2µM* | i
CCn1cc(CN2Cc3ccccc3OC(c3ccccc3OC)C2)c(C)n1 (centres undefined) | x | 2.7% | x | x
Cc1ccc(NC(=O)COC(=O)C2=COCCO2)cc1 | 3.8% | -0.5% | 0.3% | i
Fc1ccc(CNc2ccccn2)cc1 | 3.0% | 1.2% | 22.7% | i
CC(C)(CNS(C)(=O)=O)SCc1ccc(Cl)cc1 | 1.1% | 1.6% | -10.3% | i
O=C(CC1Nc2ccccc2NC1=O)Nc1cc(Cl)cc(Cl)c1 (centres undefined) | x | 8.91µM* | -52.3% | i
O=S(=O)(c1cccs1)N1CCCc2cccc(O)c21 | 1.5% | -0.4% | 12.6µM* | i
CSc1ccccc1-c1nnc(-c2ccc(Cl)cc2Cl)o1 | 24.3% | 6.3% | 7.94µM* | i
O=C(COc1cccnc1[N+](=O)[O-])Nc1cc(Cl)ccc1Cl | -1.4%[46.1 µM] | 0.6% | 11.2µM* | i
Oc1cc(-c2nc3ccccc3s2)cc2c1OCCN(Cc1cccn1-c1ncccn1)C2 | x | 4.1% | x | x
COc1cccc(NC(=S)/C(=C(\[O-])c2cc(C)n(-c3ccccc3F)c2C)[n+]2ccc(N(C)C)cc2)c1 | 5.3% | 15.8µM* | -24.5% | i
COc1ccccc1Nc1nc2ccccc2n2cnnc12 | 0.0% | 0.0% | 0.8% | i
CCOC(=O)N1CCN(C(=O)Cc2ccc(-n3c(=O)[nH]c4ccccc4c3=O)cc2)CC1 | -85.3% | -1.5% | 9.1% | -109.0%*
CC(=O)Nc1ccc(N/C=C/C(=O)c2ccc(Cl)cc2)cc1 | -47.0% | 11.2µM* | 62.1% | i
COC(=O)c1ccn(Cc2ccccc2Cl)n1 | 4.0% | -0.6% | 12.6µM* | i
COC(=O)[C@@H]1CCCN1Cc1ccc2c(c1)CN(Cc1ccccc1C)CCO2 | x | 1.5% | x | x
COc1cccc(Nc2ncnc3ccccc23)c1 | x | x | 11.2µM* | i
COc1cccc(CN(C)C(=O)c2cnn(-c3ncc4c(n3)-c3ccccc3CCC4)c2C)c1 | x | 0.2% | x | x
Cc1cc(N)n(-c2ncnc3scc(-c4ccc(Cl)cc4)c23)n1 | 3.8%[46.1 µM] | -1.1% | -1.3% | -81.5%*
CSC1=C(C#N)C(CC(C)C)C2=C(CCCC2=O)N1 (centres undefined) | -0.3% | -0.5% | -13.5% | -117.6%*
CN1CCN(/N=C/c2ccc(OCc3ccccc3)cc2)CC1 | -2.9% | 1.3% | 7.94µM* | i
COc1ccc(-c2ccnc(-n3ncc(C(=O)NCc4cccnc4)c3C3CC3)n2)cc1F | x | 1.1% | x | x
N/C(Cc1ccc(Cl)cc1Cl)=N\OC(=O)Cc1cccs1 | -10.7%[46.1 µM] | 6.3% | 52.9% | i
CNc1ncc(C(=O)c2ccc(Cl)cc2)s1 | 0.7% | -0.1% | 4.47µM* | i
SMILES | TCR act | PINK1 expr mod | BRCA1 expr act | Akt phos inh
COc1ccc(-c2nn3c(COc4ccccc4)nnc3s2)cc1OC | 4.8% | -3.7% | -2.4% | -117.1%*
COc1cccc(C2Nc3ccccc3C(=O)N2c2ccc(F)cc2)c1O (centres undefined) | 0.6% | -0.6% | 7.94µM* | i
CCn1nnnc1SCC(=O)c1ccc2c(c1)OCCO2 | 0.9% | 2.4% | -8.9% | -104.3%*
O=C(CSc1nc2ccccc2n1S(=O)(=O)c1ccccc1)N1CCCCC1 | -1.0% | -0.1% | 14.1µM* | i
COc1ccc(Cc2nnc(SCC(=O)Nc3ccc(C)cc3C)[nH]c2=O)cc1 | 14.8% | -2.8% | 5.1% | i
Cc1cc(C(=O)Nc2cccc(-c3nc(CNC(=O)c4sc(C)nc4C)c(C)o3)c2)c(C)o1 | x | 0.2% | x | x
